Experimental data as given in the supplement of paper PMC6555819.

What was measured:
Assay in all cases: PBM binding z-score (relative to random genomic background probes); higher = stronger binding; sequences stand for … in GC…GCGATTGACAGCGTAGAATGAAGG
[1] = test system: PPARg:RXRa DBDmut IVT, anti-RXR (DBD mutation: RXRa K156A/R161A, NR concentration 270 nM, RXRa partner concentration 90 nM)
In short: (§1)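 Custom Agilent 4×180K protein-binding microarrays carried double-stranded probes. Their 34-nt variable regions held direct-repeat seeds, single-nucleotide variants, half-site ablations and random human genomic background sequences. Arrays were incubated 1 h with ligand-free nuclear receptor dimers in PBS pH 7.4, 2% milk, 0.02% Triton X-100, 1 mM DTT, 0.2 mg/mL BSA and 0.4 mg/ml salmon testes DNA. Antibodies against each partner (one per run) detected binding, and scanned fluorescence was regression-normalized. Binding z-scores use random background probes as reference.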

[2] = test system: PPARg:RXRa IVT, anti-PPARg (NR concentration 270 nM, RXRa partner concentration 90 nM)
In short: as §1

[3] = test system: PPARg DBDmut:RXRa IVT, anti-PPARg (DBD mutation: PPARg1 K132A/R137A, NR concentration 270 nM, RXRa partner concentration 90 nM)
In short: as §1

[4] = test system: PPARg DBDmut IVT, anti-PPARg (DBD mutation: PPARg1 K132A/R137A, NR concentration 270 nM)
In short: as §1

[5] = test system: PPARg homodimer (NR concentration 180 nM)
In short: as §1

[6] = test system: PXR:RXRa (NR concentration 270 nM, RXRa partner concentration 90 nM)
In short: as §1

[7] = test system: PXR homodimer (NR concentration 270 nM)
In short: as §1

[8] = test system: RARa:RXR (NR concentration 270 nM, RXRa partner concentration 90 nM)
In short: as §1

[9] = test system: RARa homodimer (NR concentration 270 nM)
In short: as §1

[10] = test system: RARb:RXRa (NR concentration 270 nM, RXRa partner concentration 90 nM)
In short: as §1

[11] = test system: RARb homodimer (NR concentration 270 nM)
In short: as §1

[12] = test system: RARg:RXRa (NR concentration 270 nM, RXRa partner concentration 90 nM)
In short: as §1

[13] = test system: RARg homodimer (NR concentration 270 nM)
In short: as §1

[14] = test system: RXRa DBDmut IVT, anti-RXR (DBD mutation: RXRa K156A/R161A, NR concentration 90 nM)
In short: as §1

[15] = test system: RXRa homodimer (NR concentration 180 nM)
In short: as §1

[16] = test system: THRa:RXRa (NR concentration 90 nM, RXRa partner concentration 90 nM)
In short: as §1

[17] = test system: THRa homodimer (NR concentration 90 nM)
In short: as §1

[18] = test system: VDR homodimer (NR concentration 270 nM)
In short: as §1

Sequence	PBM binding z-score [1]	PBM binding z-score [2]	PBM binding z-score [3]	PBM binding z-score [4]	PBM binding z-score [5]	PBM binding z-score [6]	PBM binding z-score [7]	PBM binding z-score [8]	PBM binding z-score [9]	PBM binding z-score [10]	PBM binding z-score [11]	PBM binding z-score [12]	PBM binding z-score [13]	PBM binding z-score [14]	PBM binding z-score [15]	PBM binding z-score [16]	PBM binding z-score [17]	PBM binding z-score [18]
TAGCCTAGGTCATTCAGGGGCCAGTAAAGAAAGC	1.81	3.14	0.536	0.653	1.04	2.39	-0.023	3.28	0.0478	3.86	3.38	6.24	4.69	1.5	3.27	3.63	0.491	1.24
CTGACTGGGGCAAAGGTTACCATACTCAGTACGA	6.27	6.51	0.767	0.374	1.19	2.61	0.266	4.17	0.228	2.67	2.6	3.83	2.21	0.587	4.06	2.08	0.233	0.376
CCTTACGGGTCAATCCAGGTTATAGCATCGGAGT	3.11	3.6	0.439	-0.233	1.18	5.42	0.705	3.74	0.489	3.44	3	4.49	4.17	1.75	4.31	4.93	0.547	1.32
ACTATTAGTTGAGGCGAGGGCAACCGATAGGTTG	0.169	0.559	0.713	0.82	0.794	0.918	0.305	0.644	0.393	1.4	1.3	0.575	0.748	0.263	0.386	2.43	0.721	0.813
ACTATTAGTTGACCTAGGGCAACCGATACGACGC	1.31	2.56	0.917	1.25	1.64	2.05	0.901	2.79	0.637	2.18	3.05	2.88	2.36	0.89	2.55	2.96	1.6	0.946
CGTCAAAGTTCAACTAAGGCAACGTAAAGCACGC	0.00616	2	0.22	-0.059	3.19	4.83	4.13	3.62	1.59	5.21	4.17	5.79	6.64	4.64	5.05	4.74	0.241	3.68
CCTAGCAGGCCAGGGTTACTCAAGCATTTCGCTT	0.153	-0.137	-1.74	-1.06	-0.6	-0.139	-0.48	0.193	-0.665	0.303	0.0028	-0.0642	-0.141	-0.596	0.113	0.382	-0.445	-0.788
AGAATGAGGTTATACGTAGATCAGGGAAGAAAGT	4.01	1.92	0.956	1.16	0.9	1.2	0.682	1.82	0.738	1.54	1.19	1.88	1.24	1.35	2.23	2.23	0.863	0.864
AATACAGGGTCATCGTAGGCGAGAGTACGCACAG	2.84	4.14	3.29	1.01	2.21	4.29	1.03	5.1	1.25	4.37	3.47	5.58	4.77	3.52	6.54	4.45	1.32	3.54
CCTAGCAGGCCTGGGTCACTCAAGCATTTCGCTT	0.171	0.217	-1.39	-1.28	0.279	0.53	-0.661	1.16	0.152	1.43	1.69	1.25	0.967	-0.144	0.958	1.48	0.229	-0.269
CCTACTGGGCCACAAAGGTCATTGATGCCGATAA	4.98	5.53	0.0367	-0.795	3.95	5.34	5.11	5.76	1.78	4.2	4.64	5.33	4.68	1.13	6.32	3.38	0.818	3.31
GGGACGAGGGCATTCGAGTTGATAGCATGGCGAT	1.51	1.47	-0.173	0.189	0.254	3.68	1.37	1.08	0.349	2	1.01	1.19	1.58	2.93	0.775	3.52	-0.0645	3.06
GCTGCTAGGTCAGGTTGGTCCGCTAACGGGTACG	2.43	2.33	-0.695	-0.237	0.526	0.421	-0.826	0.786	-0.467	3.27	2.4	2.29	3.46	0.513	0.839	2.36	0.57	-0.0405
TCATATAGGTAATACAGGTGAAATTCGGCATCTA	3.87	2.95	1.39	1.39	1.02	0.776	0.431	1.2	1.76	0.602	0.536	0.764	0.496	1.51	1.34	1.04	0.421	0.0975
TCAGACTGGTGAAGGTAACTCAGGTACGCAGTCG	1.41	0.112	-0.324	-0.759	-0.234	0.0294	-0.386	0.305	-0.373	-0.0149	-0.0938	-0.218	-0.262	0.596	0.463	0.985	0.0816	-0.271
